Screening data deposited in PubChem by National Center for Advancing Translational Sciences (NCATS).
This is one part of a sample in which hits are shown more often than they occur.
DT40 TDP1 no CPT – qHTS for Inhibitors of human tyrosyl-DNA phosphodiesterase 1 (TDP1): qHTS in cells in absence of CPT; DT40 Tdp1-/- hTDP1 cells, no CPT, ATP luminescence, 48 h; Potency, µM (highest dose often 46.2 µM), for the others: top-dose activity change, negative = growth inhibition, most hits filed as inhibitors; 15% of 420,000 active; AID 686978, 2013; also: potency is read from the fitted curve at half-maximal effect; nearly all actives have a fitted effect of over 55% in size
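Growth kinetics read by CellTiter-Glo luminescence after ≥48 hr at 37 °C. Cells: DT40 Tdp1-/- stably carrying human TDP1, 400 per well, compound exposure in the absence of CPT (DMSO vehicle).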
TDP1 cell CPT – DT40-hTDP1 cell growth loss with CPT | chicken DT40 Tdp1-/-;hTDP1 cells + 20 nM CPT, ATP luminescence, 48 h | 12% of 420,000 active | Potency, µM (titrated, usually from 46.2 µM), without a hit: top-dose activity change, negative = growth inhibition, most hits filed as inhibitors | AID 686979; also: potency is read from the fitted curve at half-maximal effect; nearly all actives have a fitted effect of over 55% in size
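Cell growth measured by CellTiter-Glo luminescence after a minimum 48 h, 37 C compound exposure with 20 nM CPT in Tdp1-knockout DT40 cells stably expressing hTDP1, seeded 400/well; qHTS titration format.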
IL1B secr inh – inhibitors of inflammasome signaling (IL-1 beta secretion); THP-1 LPS/ATP IL-1B secretion, AlphaLISA, 16 h; active compounds read low; activity change, % at 57.5 µM; 4.7% of 360,000 active; AID 743279; in the data active = activity change below about -50%; inconclusive = mostly about -30% to -49%
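THP-1 cells pretreated 1 hr with compounds (up to 57.5 uM final), then stimulated with LPS (250 ng/mL final) plus ATP (1.25 mM final); secreted IL-1B measured by AlphaLISA after 16 hr, decreased signal indicating inhibition.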
HT1080 IDH1KD tx – kills HT-1080 cells with IDH1 knockdown | HT-1080 IDH1 knockdown viability, ATP luminescence, 48 h | Potency, µM (titrated, usually from 46.1 µM), without a hit: at the highest dose activity, negative = toxicity, usual class: cytotoxic | 2% of 360,000 active | AID 686971;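 also: potency is read from the fitted curve at half-maximal effect; 0% = DMSO wells and -100% = cell-free medium wells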
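After a 2 h attachment period, IDH1KD HT-1080 cells took pin-transferred compound for 48 h at 37 °C; ATP-based luminescence after 10 min room-temperature reagent incubation reported viability.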
12-LOX inh – ALOX12 (human) lipoxygenase inhibition. Potency, µM (highest dose often 108 µM), for inactives: at the top dose activity change, negative = inhibition, actives largely listed as inhibitors. AID 1671190. purified 12hLO, xylenol orange hydroperoxide absorbance. 1.1% of 580,000 active; also: potency is read from the fitted curve at half-maximal effect
Target sequence (P18054 whole entry, looked up): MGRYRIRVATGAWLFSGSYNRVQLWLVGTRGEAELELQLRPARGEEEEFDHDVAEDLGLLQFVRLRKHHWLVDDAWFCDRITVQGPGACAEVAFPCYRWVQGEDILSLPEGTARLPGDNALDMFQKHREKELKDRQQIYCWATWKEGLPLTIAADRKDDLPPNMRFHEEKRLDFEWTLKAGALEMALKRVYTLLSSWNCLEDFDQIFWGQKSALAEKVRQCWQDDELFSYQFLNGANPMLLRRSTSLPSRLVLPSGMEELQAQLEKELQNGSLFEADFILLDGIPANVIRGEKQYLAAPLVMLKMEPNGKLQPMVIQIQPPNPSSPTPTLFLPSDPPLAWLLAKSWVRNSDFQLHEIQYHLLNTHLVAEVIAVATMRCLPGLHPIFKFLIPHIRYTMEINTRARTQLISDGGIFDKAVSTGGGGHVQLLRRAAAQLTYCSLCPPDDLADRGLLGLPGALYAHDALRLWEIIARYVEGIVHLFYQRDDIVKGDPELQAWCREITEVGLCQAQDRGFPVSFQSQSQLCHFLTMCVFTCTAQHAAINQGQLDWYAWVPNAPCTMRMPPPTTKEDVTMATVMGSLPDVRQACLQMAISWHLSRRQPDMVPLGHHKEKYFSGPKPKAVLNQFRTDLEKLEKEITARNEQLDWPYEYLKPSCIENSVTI
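Purified human 12hLO (150 nM final) in 25 mM Hepes, 0.01% Triton X-100, pH 7.0 was preincubated 15 min at room temperature with compound. Then 40 uM arachidonic acid was added, 30 min. Hydroperoxide was read by Fe-XO absorbance ratio 573/405 nm.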
HT1080-NT tox – kills 2HG-producing HT-1080-NT fibrosarcoma cells. Potency, µM (doses to about 46.1 µM), for inactives: top-dose activity, negative = less viability, hits mostly cytotoxic. HT-1080-NT fibrosarcoma viability, CellTiter-Glo ATP luminescence, 48 h. 1.6% of 360,000 active;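 also: NT is the 2HG producing partner of a matched IDH1 knockdown line; potency is read from the fitted curve at half-maximal effect; 0% = DMSO-treated cells and -100% = media-only wells without cells; nearly all actives have a fitted effect of over 55% in size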
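A 48-hour cytotoxicity screen used HT-1080-NT cells plated 2 hours before compound delivery. ATP-based CellTiter-Glo luminescence measured viability, normalized to DMSO and no-cell controls.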
* marks the source's active call; other numbers are inactive results; u = inconclusive; x = no result given; [ ] = another dose, or the depositor's remark. Unless noted, calls follow the shape of the dose curve; as a rule, active = well fitted curve in the direction sought with a large enough effect; inconclusive = small, poorly fitted or top-dose-only effect, or another doubt; inactive = no such curve, though single readings can be large; an effect the other way counts as inactive or inconclusive. Unless noted, % is scaled to controls: 0 for no effect and ±100 for the full control effect.

SMILES | DT40 TDP1 no CPT | TDP1 cell CPT | IL1B secr inh | HT1080 IDH1KD tx | 12-LOX inh | HT1080-NT tox
O=C(c1ccccc1)c1ccc(CN2C(=O)c3ccccc3C2=O)o1 | -2% | -5% | 8 | 5% | 4% | -1%
N/C(=N\OC(=O)c1ccccc1Cl)c1cccc([N+](=O)[O-])c1 | u | -7% | 11 | 9% | 35% | 18%
Cc1ccc(NS(=O)(=O)c2ccc(C(=O)NCCCN3CCCC3=O)cc2)cc1C | 23µM* | 13µM* | 1 | -21% | -29% | -16%
COc1ccc(OCCn2cc(C(=O)c3ccco3)c3ccccc32)cc1 | 26µM* | 21µM* | x | x | -2% | x
CCn1ncc(N2CCC(NC(=O)Cc3cccc(OC)c3)CC2)cc1=O | x | x | x | x | 26% | x
CCN(CCCCN1C(=O)c2ccccc2C1=O)c1ccc2c(c1)C(=O)N(C)C2=O | 18µM* | u | -2 | 9% | -18% | 8%
CC1=C(c2ccc(C(C)C)cc2)S(=O)(=O)N=C1N1CCN(c2ccc(F)cc2)CC1 | 10µM* | 21µM* | x | x | u | x
CCNc1nc(Nc2ccc(C)c(Cl)c2)c2cnn(C)c2n1 | 1.6µM* | 18µM* | -11 | -15% | -7% | -8%
COc1ccc(C(=O)N(CC#N)C2CC2)cc1OC | x | x | x | x | -7% | x
O=C(O)COc1ccc(/C=C/C(=O)c2ccc3ccccc3c2)cc1 | 0% | 15% | -99* | u | x | u
CCOC(=O)/C(C#N)=C/c1cn(CCOc2ccc(OC)cc2)c2ccccc12 | u | 15µM* | 14 | -3% | -15% | -6%
COC(=O)c1ccc(C(=O)OC)c(NC(=O)COC(=O)CC2CC3CCC2C3)c1 (stereo not drawn) | 23µM* | u | 8 | 2% | -18% | 5%
CCN(CC)CCCCN1c2ccccc2Sc2ccccc21 | 21µM* | 21µM* | -70* | 23µM* | 0% | 18µM*
CC(C)C(=O)N1CCCC(c2noc(COc3ccccc3F)n2)C1 (stereo not drawn) | x | x | x | x | 19% | x
CCOC(=O)C1CCN(CC(=O)N2CCCc3c2c(=O)oc2ccc(OCc4ccccc4)cc32)CC1 | -22% | -22% | x | x | -19% | x
O=C(c1ccc(Cl)cc1)N1CCC2CC1c1cc(-c3ccccc3)ccc12 (stereo not drawn) | -23% | 16µM* | -18 | -1% | -14% | -3%
C=CCNC(=S)Nc1ccccc1Cl | x | x | x | x | 5% | x
CC(=O)N1CCN(C(=O)c2cccc3c(=O)c(C)c(-c4ccccc4)oc23)CC1 | x | x | x | x | 4% | x
COc1ccc2c(c1)c(C(O)CN1CCC(Cc3ccccc3)CC1)c(C)n2C (stereo not drawn) | u | u | -90* | -1% | u | -3%
CCCCNC(=S)N1CCn2cccc2C1c1ccc(F)cc1 (stereo not drawn) | u | 16µM* | -86* | u | u | u
CCN(CC)c1ccc2c(c1)C(=O)N(C)C2=O | -30% | u | -3 | 0% | 229% | 3%
CCOC(=O)c1c(NC(=O)/C=C/C(=O)O)sc(C)c1-c1ccc(C)c(C)c1 | u | u | -95* | u | -28% | u
O=C(Nc1cccc(-c2cn3cccnc3n2)c1)c1cc(Br)ccc1Cl | u | -21% | x | x | -25% | x
Cc1ccc(NS(=O)(=O)c2ccc3c(c2)c(=O)n(C)c(=O)n3C)cc1F | 16µM* | 15µM* | u | u | -8% | 16µM*
CCN(CC)S(=O)(=O)c1cccc(C(=O)NCCc2ccccc2)c1 | u | u | 22 | -16% | -25% | -13%
Cc1ccc(NC(=O)C2(C)CCN2C(=O)Cc2ccc(-c3ccccc3)cc2)cc1 (stereo not drawn) | 16µM* | 16µM* | -1 | u | -25% | u
